# This is a sample that favours compounds with a hit; in the whole collection about 2.3% have one here.
# Giardia kill: Giardia lamblia killing; Giardia lamblia trophozoite viability; activity change, % at 7.66 µM, hits read low; hit rate 0.15% among 340,000; AID 540267; in the data active = activity change below about -80%; inconclusive = between about -30% and that limit;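 note: parasites exposed to compound for two days anaerobically before the ATP read; % is set by controls: 0 for no effect and ±100 for the full control effect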
#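 Trophozoites 100 cells/well + cpd; 48 hrs, 37 deg C, anaerobic. ATPLite 1-Step added, 15-30 min RT, luminescence read (ATP-based viability).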
# TRPV1 PAM: potentiators of human vanilloid receptor 1 (TRPV1). TRPV1-expressing cells, Fluo-8 calcium influx, capsaicin EC20 potentiation. AID 540277. hit rate 0.02% among 320,000. potentiation, % at 8.33 µM. Q8NER1; in the data active = potentiation above about 80%; inconclusive = between about 30% and that limit; note: 0% is about no effect
#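 Cells expressing TRPV1 were dye-loaded with Fluo-8 and read kinetically: 10 s baseline, 3 min after compound (agonist portion), then 2 min after EC20 capsaicin (allosteric enhancer portion). Calcium-bound dye fluorescence at 480/520 nm.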
# FUS yeast rescue: FUS proteinopathy suppression in yeast | S. cerevisiae FUS-expressing, growth rescue, OD600, 24 h | Potency, µM (doses to about 76.6 µM), usual class: activators | hit rate 0.24% among 390,000 | AID 1347120;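 note: potency is the fitted concentration of half-maximal effect; plate controls were DMSO vehicle for no effect and reference control for full effect; nearly all actives have a fitted effect of over 55% in size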
#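 Galactose (2%) drives FUS expression in yeast precultured in raffinose; seeding density OD 0.005. Test compounds incubated 24hr at 30C and 99% humidity before absorbance at 600 nm was measured.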
# ELG1 DNA repair: ELG1-dependent DNA repair inhibition; HEK293T ELG1-luciferase reporter, luminescence, 16 h; DNA damage induced by 5-fluorouridine; Potency, µM (series often up to 46.1 µM), for the others: at the highest dose activity change, negative = inhibition, actives largely listed as inhibitors; hit rate 2.3% among 330,000; AID 504467; note: potency is the fitted concentration of half-maximal effect; % is set by controls: 0 for no effect and ±100 for the full control effect; nearly all actives have a fitted effect of over 55% in size
#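 DMSO vehicle served as the neutral condition. Each well held 2,000 cells given 5-fluorouridine plus compound; after 16 hr at 37 °C/5% CO2, ONE-Glo was added and luciferase measured 30 min later.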
# TRPV1 ag: activates the human vanilloid receptor TRPV1; TRPV1-expressing cells, Fluo-8 calcium influx, agonist mode; activation, % at 8.33 µM; hit rate 0.19% among 320,000; AID 540275; in the data active = activation above about 80%; inconclusive = between about 30% and that limit; note: 0% is about no effect
#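 Cells expressing TRPV1 were dye-loaded with Fluo-8 and read kinetically: 10 s baseline, 3 min after compound (agonist portion), then 2 min after EC20 capsaicin (allosteric enhancer portion). Calcium-bound dye fluorescence at 480/520 nm.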
# * = called active by the depositor; i = inactive; ? = inconclusive; / = no result given. Unless noted, calls come from the whole dose curve; as a rule, active = well fitted curve in the direction sought with a large enough effect; inconclusive = small, poorly fitted or top-dose-only effect, or another doubt; inactive = no such curve, though single readings can be large; an effect the other way counts as inactive or inconclusive.
SMILES,Giardia kill,TRPV1 PAM,FUS yeast rescue,ELG1 DNA repair,TRPV1 ag
CCN1CCN(C2=CC3=CC(=C(C#N)C#N)CCC3CC2)CC1 (stereo not drawn),5,-21,i,11%,99*
CCNC(=O)C1(C)CCN(C(=O)c2ccc(F)cc2Cl)C1 (stereo not drawn),/,/,i,/,/
COc1ccc(-n2c(SCC(=O)Nc3nnc(C)s3)nc3c([nH]c4ccccc43)c2=O)cc1,/,/,i,/,/
Cc1ccc2oc(C(=O)Nc3ccc(S(=O)(=O)Nc4ncccn4)cc3)cc(=O)c2c1,/,/,i,/,/
CN(C)S(=O)(=O)N1CCC(Oc2cccc(C(=O)NCCC3=CCCCC3)c2)CC1,-16,-9,/,13µM*,30
C[C@H](CO)N1C[C@H](C)[C@@H](CN(C)S(=O)(=O)c2ccccc2)Oc2ccc(NS(=O)(=O)c3ccc(F)cc3)cc2C1=O,-10,/,i,?,/
O=C(Cc1ccc(Br)cc1)Nc1ncc([N+](=O)[O-])s1,-93*,-8,i,-5%,0
CC1(C)CC(=O)N(CC(=O)N2CCN(c3cccc(C(F)(F)F)c3)CC2)c2ccccc2S1(=O)=O,/,/,i,/,/
CCc1c(C)nc(N2CCN(c3cccc(OC)c3)CC2)[nH]c1=O,-12,-8,i,-12%,4
O=C(Nc1ccc([N+](=O)[O-])c(NC(=O)C2CCCO2)c1)C1CCCO1 (stereo not drawn),1,-3,?,-3%,6
CCOC(=O)c1c(-c2ccc(-c3ccccc3)cc2)csc1NC(=O)c1cccc(N2C(=O)CCC2=O)c1,9,9,i,7.3µM*,-6
CCc1cccc(C)c1NC(=O)COC(=O)c1c2c(nc3ccccc13)/C(=C\c1cccs1)CCC2,-10,-18,/,15µM*,-5
O=C(N/N=C/c1ccccn1)c1ccc(NC(=O)c2cccc([N+](=O)[O-])c2)cc1,28,-6,i,16µM*,28
CC(=O)Nc1ccc(N2CCN(C(=O)c3cccs3)CC2)cc1,-2,7,i,8%,-2
CCOc1ccc2nc(SCC(=O)N3CCCCCC3)c(C#N)cc2c1,6,-8,i,-22%,?
Cn1c(=O)c2c(nc(NCc3ccc4c(c3)OCO4)n2Cc2ccccc2)n(C)c1=O,-24,-6,i,16µM*,0
O=C(Cn1c(=O)oc2cc(S(=O)(=O)N3CCCCC3)ccc21)Nc1cccc(Cl)c1,/,/,i,/,/
Cc1ccc(C2c3[nH]c4ccccc4c3CCN2C(=O)CCc2ccccc2)cc1 (stereo not drawn),/,/,i,/,/
Cc1noc(C)c1COC(=O)c1cccc(S(=O)(=O)N2CCCCCC2)c1,-21,-7,i,5.8µM*,15
COC(=O)c1cc(NC(=O)Cn2ncc3c([nH]c4ccccc43)c2=O)cc(C(=O)OC)c1,/,/,i,/,/
CCCc1nn2c(=O)cc(COC(=O)c3ccc(NC(=O)C4CCCCC4)cc3)nc2s1,/,/,i,/,/
COC(=O)c1ccc(Oc2nc(Nc3ccc(C)c(C)c3)nc(N(C)C)n2)cc1,-10,1,i,21µM*,15
CCN(C(=O)COC(=O)c1c2c(nc3ccccc13)/C(=C/c1ccccc1)CC(C)C2)C1CCS(=O)(=O)C1 (stereo not drawn),-29,18,/,6.5µM*,-1
Cc1csc2nc(COc3ccccc3NC(=O)c3ccco3)cc(=O)n12,/,/,i,/,/
COCc1nnc(NC(=O)c2ccc(S(=O)(=O)N3CCCc4ccccc43)cc2)o1,6,2,?,16µM*,-2
SMILES,Giardia kill,TRPV1 PAM,FUS yeast rescue,ELG1 DNA repair,TRPV1 ag
N#C/C(=C\c1ccc(-c2ccccc2[N+](=O)[O-])o1)C(=O)Nc1nc(-c2cccs2)cs1,-22,9,i,21µM*,-2
CCCCc1nc(NCCNC(=O)c2ccco2)c(C#N)c2c1CSC(C)(C)C2,3,-10,?,15µM*,?
O=C(Nc1ccc(Oc2ccc(NC(=O)c3ccco3)c(NC(=O)c3ccco3)c2)cc1)c1ccco1,0,14,i,16µM*,0
O=C(NNc1c2ccccc2nc2ccccc12)c1ccc(Cl)cc1,9,-4,i,0%,3
Cc1ccc(S(=O)(=O)N2CCN(c3nc(C)nc4sc(C)c(C)c34)CC2)cc1,/,3,/,3%,-8
Cc1cccc(N=C2Sc3nc4c(C)c(C)ccc4cc3CN2CCN2CCOCC2)c1,-3,?,?,9.2µM*,-9
COc1ccc(Br)cc1CNC(=O)c1ccc2c(c1)nc1n2CCCCC1,/,/,i,/,/
Cc1ccccc1NC1=C/C(=N\S(=O)(=O)c2ccc(C(=O)O)cc2)c2ccccc2C1=O,-16,-16,i,12µM*,2
Nc1nc(N)nc(-c2cc(O)ccc2O)n1,5,-13,i,1.2µM*,4
O=C(Nc1ccc(N=Nc2ccccc2)c(NC(=O)C2CCCO2)c1)C1CCCO1 (stereo not drawn),-4,-6,?,9.2µM*,?
COc1ccc(CNC(=O)Cn2ccc3cc(S(=O)(=O)N4CCCCC4)ccc32)c(OC)c1,/,/,i,/,/
O=C(CSc1nc(-c2ccco2)cc(C(F)(F)F)n1)Nc1ccc(C(=O)N2CCCCC2)cc1,-10,/,i,4.6µM*,/
CCN(CC)c1nc(OCCNC(=O)Nc2ccccc2)nc(N(CC)CC)n1,2,?,i,18µM*,1
CCCn1c(N)c(C(=O)COC(=O)c2c(C)noc2C)c(=O)n(C)c1=O,-11,5,i,23µM*,1
CCN(CCNC(=O)CS(=O)(=O)Cc1nc(-c2cccc(OC)c2)oc1C)c1ccccc1,5,4,i,18µM*,10
C=CCc1cccc2cc(C(=O)Nc3cccc(C(=O)O)c3)c(=O)oc12,-11,-2,i,?,-2
CCCc1nc2ccc(NC(=O)NCCC(=O)OCC)cc2c(=O)n1Cc1cccc(Cl)c1,-19,7,i,?,1
CN1/C(=C/c2cccc[n+]2CCO)Sc2ccccc21,-16,-4,i,-8%,-5
O=C1CC(c2nnc(Cc3ccc(F)cc3)o2)CN1c1ccccc1 (stereo not drawn),/,/,i,/,/
COc1ccc(-c2c(C)c3ccc(O)c(CN4CCCC(C)C4)c3oc2=O)cc1OC (stereo not drawn),/,/,i,/,/
Cc1c(Cl)ccc2c(C(=O)NCCCn3nccc3C)cc(-c3ccccn3)nc12,-14,9,i,18µM*,?
CCCCC1=CC2=C(c3ccco3)C(=O)C(C)(OC(=O)c3ccc(OC)cc3)C(=O)C2=CN1CC1CC1 (stereo not drawn),12,22,20µM*,-24%,-5
CCOC(=O)c1c(C)oc2nc(C)nc(NC(C)c3ccccc3)c12 (stereo not drawn),/,/,i,/,/
O=C(Nc1ccc(Cl)cc1)Nc1ccc2c(c1)N1CCN=C1S2,11,-13,?,23µM*,?
O=C(Nc1cccnc1)c1cc(Br)c(Br)s1,-7,-3,i,29%,?

# Compound activity deposited in PubChem BioAssay by National Center for Advancing Translational Sciences (NCATS).
